The text below walks through data of PMC11062922 (Nature Chemical Biology, 2023).

Holding throughout (parameters): species or system human, MV4-11 + K-562 + COLO205 + SK-N-BE2 + OVCAR-8
One assay has as its system ACVR2B. The following applies: read-out: apparent Kd, n = 1.
A further assay relates to PDGFRB. The following applies: read-out: apparent Kd; compound concentrations: 100 nM and 1000 nM (sheet 'Samples'), CATDS: 0.12494680251160301; n = 1.
In a further assay the test system is PIK3CD. The following applies: read-out: apparent Kd, compound concentrations: 100 nM and 1000 nM (sheet 'Samples'), n = 1.
A further assay relates to CSNK1D. As to conditions: read-out: apparent Kd; compound concentrations:100 nM and 1000 nM (sheet 'Samples'); n = 1.
In the next assay the test system is EPHA2. The following applies: read-out: apparent Kd, n = 1.
A further assay deals with EPHA4. As to conditions: read-out: apparent Kd, n = 1.
For a further assay, the system named is EPHB2. The following applies: read-out: apparent Kd, n = 1.
A further assay deals with EPHB4. As to conditions: read-out: apparent Kd, n = 1.
The subject of another assay is MAPKAPK2. The following applies: read-out: apparent Kd, n = 1.
In the next assay the test system is TGFBR2. As to conditions: read-out: apparent Kd, compound concentrations: 100 nM and 1000 nM (sheet 'Samples'), n = 1.
A further assay concerns PRKD3. The following applies: read-out: apparent Kd, compound concentrations: 100 nM and 1000 nM (sheet 'Samples'), n = 1.
A further assay deals with BUB1. As to conditions: read-out: apparent Kd, n = 1.
A further assay concerns MAP2K1. The following applies: read-out: apparent Kd, compound concentrations: 100 nM and 1000 nM (sheet 'Samples'), n = 1.
The next assay has as its system T1, DJA1.
T1 construct: gene DNAJA1
The following applies: read-out: apparent Kd; compound concentrations: 100 nM and 1000 nM (sheet 'Samples'), CATDS: 3.8253703176693299E-2; n = 1.

The next assay concerns MAP4K5. The following applies: read-out: apparent Kd, n = 1.
The next assay deals with MAP2K2. The following applies: read-out: apparent Kd; compound concentrations: 100 nM and 1000 nM (sheet 'Samples'), CATDS: 6.4354786580358606E-2; n = 1.
The next assay relates to NQO1. The following applies: read-out: apparent Kd; compound concentrations:100 nM and 1000 nM (sheet 'Samples'); n = 1.
In the next assay the test system is MAPK9. As to conditions: read-out: apparent Kd; compound concentrations:100 nM and 1000 nM (sheet 'Samples'); n = 1.
Where [1] appears, read: compound concentrations:100 nM and 1000 nM (sheet 'Samples').

Molecules are shown by their SMILES. Read-outs that look alike come from different tables or passages of the source.

Turning to `Cc1cccc(-c2cc(-c3c[nH]nc3-c3ccccn3)ccn2)c1` [GW679395X], in the assay on ACVR2B (setting [1]), the potency estimated from few doses is 1660 nM.

Turning to `COc1ccc(-n2cnc3c(N)ncnc32)cc1` [SKF-97236], the potency estimated from few doses in the assay on PDGFRB was 1970 nM; in the assay with PIK3CD (CATDS: 0.374681686981787), 222 nM.

Turning to `Nc1nc(-c2cccnc2)c(-c2ccnc3ccccc23)s1` [GW684083X], the potency estimated from few doses in the assay with CSNK1D was 2190 nM.

Consider `Cc1ccc(O)cc1Nc1ccnc2cc(-c3ccccn3)ccc12.Cl` [GW440139A], for which the potency estimated from few doses in the assay with ACVR2B (compound concentrations: 100 nM and 1000 nM (sheet 'Samples'), CATDS: 0.21714398687124201) is 5.63 nM; in the assay with EPHA2 (compound concentrations: 100 nM and 1000 nM (sheet 'Samples'), CATDS: 2.9853649287190101E-2) it was 529 nM; with EPHA4 (compound concentrations: 100 nM and 1000 nM (sheet 'Samples'), CATDS: 5.0335970342337201E-2) it was 81.6 nM; in the assay with EPHB2 (compound concentrations: 100 nM and 1000 nM (sheet 'Samples'), CATDS: 6.0515406545195598E-2), 52 nM; with EPHB4 (compound concentrations: 100 nM and 1000 nM (sheet 'Samples'), CATDS: 9.4734389919906598E-2), 20.9 nM; in the assay with MAPKAPK2 (compound concentrations: 100 nM and 1000 nM (sheet 'Samples'), CATDS: 2.53755109568197E-2), 1570 nM. The potency estimated from few doses in the assay on TGFBR2 (CATDS: 0.155660799519896) was 9.12 nM.

Take `CN1C(=O)c2ccccc2N(C)c2nc(Nc3cnn(C4CCNCC4)c3)ncc21` [XMD-17-51]: the potency estimated from few doses in the assay with PIK3CD (CATDS: 3.4664155585902003E-2) was 111 nM; in the assay with PRKD3 (CATDS: 1.40532268775709E-2), 1650 nM; in the assay with TGFBR2 (CATDS: 1.41245865647958E-2), 1610 nM.

With `COc1cc2ncn(-c3cc(OCCCc4ccccc4)c(C(N)=O)s3)c2cc1OC` [GSK205189A], the potency estimated from few doses in the assay on EPHA4 (setting [1]) is 1250 nM; in the assay with EPHB2 (setting [1]), 697 nM; with EPHB4 (setting [1]) it was 636 nM.

On to `CN(C)Cc1ccc(-c2ccc3c(Nc4ccc(Oc5ccccn5)cc4)ccnc3c2)o1` [GW567148X], for which the potency estimated from few doses is 824 nM in the assay on EPHA4 (compound concentrations: 100 nM and 1000 nM (sheet 'Samples'), CATDS: 2.1324962018011699E-2); 615 nM in the assay on EPHB2 (compound concentrations: 100 nM and 1000 nM (sheet 'Samples'), CATDS: 2.3863521838316901E-2); 509 nM in the assay with EPHB4 (compound concentrations: 100 nM and 1000 nM (sheet 'Samples'), CATDS: 2.5851405238779799E-2).

As for `Fc1cc(Cl)ccc1Nc1ccnc2cc(-c3ccc(CN4CCOCC4)o3)ccc12` [GW560109X], the potency estimated from few doses in the assay with ACVR2B (compound concentrations: 100 nM and 1000 nM (sheet 'Samples'), CATDS: 7.2197051902398501E-2) is 673 nM.

As for `CC(=O)N1CCN(c2ccc(Nc3nccc(-c4sc(C(C)C)nc4-c4cccc(NS(=O)(=O)c5ccccc5)c4)n3)cn2)CC1` [GSK1645872A], the potency estimated from few doses in the assay on BUB1 (compound concentrations: 100 nM and 1000 nM (sheet 'Samples'), CATDS: 3.26865073204873E-2) was 604 nM; with PRKD3 (CATDS: 5.5326802343899903E-2) it was 227 nM.

Consider `COc1ccc(-c2nc3n(c2-c2ccncc2)CCC3)cc1.COc1ccc(-c2nc3n(c2-c2ccncc2)CCC3)cc1.O=S(=O)(O)O.O=S(=O)(O)O` [SKF-104493-B2], for which the potency estimated from few doses is 2400 nM in the assay on MAP2K1 (CATDS: 9.8642022165156204E-2); 867 nM with MAPKAPK2 (compound concentrations: 100 nM and 1000 nM (sheet 'Samples'), CATDS: 0.15746092707453499).

Take `CC(=O)N1CCN(c2ccc(Nc3nccc(-c4sc(C(C)C)nc4-c4cccc(NS(=O)(=O)c5cccc(Cl)c5)c4)n3)cn2)CC1` [GSK1660437A]: the potency estimated from few doses in the assay on BUB1 (compound concentrations: 100 nM and 1000 nM (sheet 'Samples'), CATDS: 4.8956093582398198E-2) was 873 nM; with DJA1, 1690 nM; in the assay with PRKD3 (CATDS: 4.4377312299456101E-2), 1110 nM.

For the compound `Cn1cc(-c2cnc(N)c3c(-c4ccc5c(c4)CCN5C(=O)Cc4ccccc4)csc23)cn1` [GSK2593074A], the potency estimated from few doses with MAP4K5 (setting [1]) is 302 nM.

Take `CC(C)c1nc(-c2cccc(NS(=O)(=O)c3c(F)cccc3F)c2F)c(-c2ccnc(Nc3ccc(N4CCOCC4)nc3)n2)s1` [GSK2008607A]: the potency estimated from few doses was 721 nM with BUB1 (compound concentrations: 100 nM and 1000 nM (sheet 'Samples'), CATDS: 2.5044910199505301E-2); 671 nM in the assay with PRKD3 (CATDS: 2.5792208741447099E-2).

For the compound `N#Cc1cnc2cc(-c3cnc(CNCCN4CCOCC4)s3)ccc2c1Nc1ccc(Oc2ccccc2)cc1` [GW664114X], the potency estimated from few doses in the assay with MAP2K1 (CATDS: 5.9486551355906997E-2) was 606 nM; in the assay on MAP2K2 it was 499 nM; in the assay on MAP4K5 (compound concentrations: 100 nM and 1000 nM (sheet 'Samples'), CATDS: 0.103025865385486), 199 nM.

Turning to `COc1cc2ncn(-c3cc(OCc4ccncc4)c(C(N)=O)s3)c2cc1OC` [GSK336313A], in the assay with NQO1, the potency estimated from few doses was 1230 nM.

`Cl.Cn1c(=O)c(Cc2ccc(F)cc2F)cc2cnc(NC3CCOCC3)nc21` [RO3308757-001]: the potency estimated from few doses is 1130 nM in the assay on EPHA2 (setting [1]); 743 nM in the assay with EPHA4 (setting [1]); 364 nM with EPHB2 (setting [1]); 268 nM in the assay on EPHB4 (setting [1]); 1030 nM in the assay with MAPK9; 669 nM in the assay with MAPKAPK2 (setting [1]).

For `Cc1ccc(O)cc1Nc1ccnc2ccc(C(C)(C)C)cc12` [GW856805X], the potency estimated from few doses was 1250 nM with ACVR2B (compound concentrations: 100 nM and 1000 nM (sheet 'Samples'), CATDS: 2.76899291361602E-2); 18.5 nM in the assay on EPHA2 (compound concentrations: 100 nM and 1000 nM (sheet 'Samples'), CATDS: 8.0596912814025104E-2); 22 nM in the assay on EPHA4 (compound concentrations: 100 nM and 1000 nM (sheet 'Samples'), CATDS: 7.4195620286495498E-2); 29.3 nM in the assay on EPHB2 (compound concentrations: 100 nM and 1000 nM (sheet 'Samples'), CATDS: 6.5287043089823998E-2); 9.72 nM in the assay with EPHB4 (compound concentrations: 100 nM and 1000 nM (sheet 'Samples'), CATDS: 0.113366992887299); 130 nM in the assay on TGFBR2 (CATDS: 3.9995494154685202E-2).

Take `CNc1nccc(-c2c(-c3ccc(F)cc3)ncn2C2CCN(C)CC2)n1` [SB-222903]: the potency estimated from few doses in the assay on BUB1 (setting [1]) is 1920 nM; in the assay on CSNK1D, 11.1 nM; with MAPK9 it was 462 nM; in the assay on MAPKAPK2 (setting [1]), 49 nM.
